In PubChem BioAssay (Tox21):
Values joined by “and” are separate entries in the source; they are usually repeats but may differ in a detail not shown here. Identical values can stand only once. Results filed as inconclusive are left out. Entries that show only a call come without a potency. Some structures have more than one record in an assay (separate samples or runs), and their calls can disagree. Active and inactive are the calls of the source. Unless noted, calls follow the shape of the dose curve; as a rule, active = well fitted curve in the direction sought with a large enough effect in the repeat runs; inconclusive = weak or mixed curves; inactive = no such curve, though single readings can be large; an effect the other way counts as inactive or inconclusive.

Tests used:
[1] = qHTS assay for small molecule agonists of the p53 signaling pathway (AID 651631; calls by dose curve; also: nearly all actives have a fitted effect of over 15% in size; also: potency is read from the fitted curve at half-maximal effect)
How it was run: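 Fluorescence intensity from cleaved LiveBLAzer B/G substrate (2 h, room temperature) served as the signal. Beforehand, HCT-116 reporter cells bearing p53 response elements were treated 16 h at 37 °C with DMSO-dissolved compounds.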

[2] = qHTS assay for small molecules that induce genotoxicity in human embryonic kidney cells expressing luciferase-tagged ATAD5 (AID 651632); also: nearly all actives have a fitted effect of over 15% in size; also: potency is read from the fitted curve at half-maximal effect
How it was run: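 A rise in luciferase signal from ATAD5-tagged HEK293T cells marks genetic stress. Cells were exposed to compounds for 16 hr at 37C, 5% CO2, then luciferase was quantified after a 30 min room-temperature incubation with Amplite.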

[3] = qHTS assay for small molecule agonists of the p53 signaling pathway - cell viability (AID 651633; calls by dose curve; also: nearly all actives have a fitted effect of over 30% in size; also: potency is read from the fitted curve at half-maximal effect)
How it was run: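 p53RE-bla cells, seeded at 4,000 per well and rested 5 h at 37 C/5% CO2, received compounds in DMSO for 16 h at 37 C. CellTiter-Glo was then added, and luminescence was read after 30 min at room temperature to gauge cytotoxicity.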

[4] = qHTS assay for small molecules that induce genotoxicity in human embryonic kidney cells expressing luciferase-tagged ATAD5 - cell viability (AID 651634; calls by dose curve; also: nearly all actives have a fitted effect of over 25% in size; also: potency is read from the fitted curve at half-maximal effect)
How it was run: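 Cytotoxicity counter-readout: after 15.5 hr compound treatment at 37C, live-cell protease activity in ATAD5-luciferase HEK293T cells measured by CellTiter-Fluor fluorescence, 30 min development at 37C.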

[5] = qHTS assay for small molecule disruptors of the mitochondrial membrane potential - cell viability (AID 720634; calls by dose curve; also: nearly all actives have a fitted effect of over 20% in size; also: potency is read from the fitted curve at half-maximal effect)
How it was run: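 Cytotoxicity was quantified from ATP content by CellTiter-Glo luminescence in the same wells as the MMP dye read-out. HepG2 (2,000 cells/well) were plated overnight and exposed to compounds for 1 hr at 37 C.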

[6] = qHTS assay for small molecule disruptors of the mitochondrial membrane potential (AID 720635); also: potency is read from the fitted curve at half-maximal effect
How it was run: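 HepG2 cells (2,000/well) attached overnight at 37C, then took compound for 1 hr at 37C, 5% CO2. Mito-MPS dye was added for 30 min; fluorescence was read at 490/535 nm (monomers) and 540/590 nm (aggregates).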

[7] = qHTS assay to test for compound auto fluorescence at 590 nm (red) in HepG2 cells (AID 720674)
How it was run: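 Intrinsic compound fluorescence in the red window (Ex/Em 540/590 nm) is measured in attached HepG2 cells exposed for 1 hr, DMSO vehicle as baseline, benchmarked to Rose Bengal sodium.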

[8] = qHTS assay to test for compound auto fluorescence at 535 nm (green) in HepG2 cells (AID 720675)
[9] = qHTS assay to test for compound auto fluorescence at 460 nm (blue) in HEK293 cells (AID 720678); also: potency is read from the fitted curve at half-maximal effect
How it was run: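 Triamterene serves as the blue fluorophore standard. Compound signal at 405/460 nm is read in HEK293 wells (2,000 cells, 10% dialyzed FBS) after overnight treatment at 37C.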

[10] = qHTS assay to test for compound auto fluorescence at 590 nm (red) in HEK293 cells (AID 720679)
How it was run: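 We plated HEK293 cells in 10% dialyzed FBS medium, let them adhere for 4-5 hr, then added 23 nL compound. Overnight at 37C and 5% CO2 preceded fluorescence measurement at 540/590nm.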
Tags tell the direction and shape of the fitted curve or compound fluorescence and quenching.

Compound	Potency [1]	Potency [2]	Potency [3]	Potency [4]	Potency [5]	Potency [6]	outcome [7]	outcome [8]	Potency [9]	outcome [10]
C=CC(=O)OCCCCCCCC(C)C	inactive	inactive	inactive	inactive	inactive	inactive	inactive	inactive	inactive	inactive
OC[C@@H](O)[C@H](O)[C@H](O)[C@@H](O)CO	inactive	inactive	inactive	inactive	inactive	inactive	inactive	inactive	inactive	inactive
COC(=O)Nc1nc2ccc(Sc3ccccc3)cc2[nH]1	114 nM (active) and 68.6 nM (active)	4.03 µM (active) and 12.2 µM (active)	inactive	inactive	inactive	4.33 µM (active)	inactive	inactive	inactive	inactive
CCCCCCOC(C)=O	inactive	inactive	inactive	inactive	inactive	inactive	inactive	inactive	inactive	inactive
Cn1c([N+](=O)[O-])cnc1COC(N)=O	inactive	inactive	inactive	inactive	inactive	inactive	inactive	inactive	inactive	inactive
C=C1C2CCC(C2)C1(C)C (stereo not given)	inactive	inactive	inactive	inactive	inactive	inactive	inactive	inactive	inactive	inactive
CC(C)(C)C1CCC(O)CC1 (stereo not given)	inactive	inactive	inactive	inactive	inactive	inactive	inactive	inactive	inactive	inactive
CC(C)Cc1ccccc1	inactive	inactive	inactive	inactive	inactive	inactive	inactive	inactive	inactive	inactive
Clc1cc(Cl)c(Cl)cc1Cl	inactive	inactive	inactive	inactive	inactive	inactive	inactive	inactive	inactive	inactive
O=C(Cl)c1c(Cl)c(Cl)c(C(=O)Cl)c(Cl)c1Cl	inactive	inactive	inactive	inactive	inactive	inactive	inactive	inactive	inactive	inactive
Oc1ccc(OCc2ccccc2)cc1	9.02 µM (active)	12.7 µM (active)	inactive	inactive	inactive	10.1 µM (active) and 23.8 µM (active)	inactive	inactive	inactive	inactive
C=C(C)C(=O)OCCC[Si](OC)(OC)OC	inactive	inactive	inactive	inactive	inactive	76.1 µM (active) and inactive	inactive	inactive	inactive	inactive
OC[C@@H](O)[C@@H](O)[C@H](O)[C@@H](O)CO	inactive	inactive	inactive	inactive	inactive	inactive	inactive	inactive	inactive	inactive
NCCc1ccc(O)c(O)c1	inactive	inactive	inactive	inactive	inactive	inactive	inactive	inactive	inactive	inactive
NCc1cccc(CN)c1	inactive	inactive	inactive	inactive	inactive	inactive	inactive	inactive	inactive	inactive
Nc1cc(-c2ccncc2)c[nH]c1=O	inactive	inactive	inactive	inactive	inactive	inactive	inactive	inactive	inactive	inactive
CC(C)(CO)COC(=O)C(C)(C)CO	inactive	inactive	inactive	inactive	inactive	inactive	inactive	inactive	inactive	inactive
Cc1ccc(N)c(S(=O)(=O)O)c1	inactive	inactive	inactive	inactive	inactive	inactive	inactive	inactive	inactive	inactive
O=[N+]([O-])c1cccc(Cl)c1	inactive	inactive	inactive	inactive	inactive	inactive	inactive	inactive	inactive	inactive
CC1Cc2ccccc2N1NC(=O)c1ccc(Cl)c(S(N)(=O)=O)c1 (stereo not given)	inactive	inactive	inactive	inactive	inactive	inactive	inactive	inactive	inactive	inactive
CCCCNC(N)=O	inactive	inactive	inactive	inactive	inactive	inactive	inactive	inactive	inactive	inactive
CCCCC(CC)COC(=O)/C=C\C(=O)OCC(CC)CCCC (stereo not given)	inactive	inactive	inactive	inactive	inactive	inactive	inactive	inactive	inactive	inactive
CC(=O)CCc1ccccc1	inactive	inactive	inactive	inactive	inactive	inactive	inactive	inactive	inactive	inactive

Compound	Potency [1]	Potency [2]	Potency [3]	Potency [4]	Potency [5]	Potency [6]	outcome [7]	outcome [8]	Potency [9]	outcome [10]
CCC(C)C=O (stereo not given)	inactive	inactive	inactive	inactive	inactive	inactive	inactive	inactive	inactive	inactive
OCCOCCOCCOCCO	inactive	inactive	inactive	inactive	inactive	inactive	inactive	inactive	inactive	inactive
O=C(c1ccc(O)cc1)c1ccc(O)cc1O	27.6 µM (active)	inactive	inactive	inactive	55 µM (active)	19.5 µM (active) and 54.5 µM (active)	inactive	inactive	inactive	inactive
Nc1nc2ncc(CNc3ccc(C(=O)N[C@@H](CCC(=O)O)C(=O)O)cc3)nc2c(=O)[nH]1	inactive	inactive	inactive	inactive	inactive	inactive	inactive	inactive	44.7 µM [fluorescent] (active)	inactive
O=C(Oc1ccccc1)c1ccc(O)cc1	inactive	inactive	inactive	inactive	61.1 µM (active)	61.1 µM (active)	inactive	inactive	inactive	inactive
Cc1cc(O)c2c(c1)C(=O)c1cc(O)cc(O)c1C2=O	10.6 µM (active)	inactive	inactive and 61.1 µM (active)	23.8 µM (active) and 54.5 µM (active)	15 µM (active)	1.68 µM (active) and 545 nM (active)	inactive	inactive	inactive	inactive
NS(=O)(=O)c1cc2c(cc1Cl)NC=NS2(=O)=O	inactive	inactive	inactive	inactive	inactive	inactive	inactive	inactive	inactive	inactive
OCC1CCCO1 (stereo not given)	inactive	inactive	inactive	inactive	inactive	inactive	inactive	inactive	inactive	inactive
CNC[C@H](O)[C@@H](O)[C@H](O)[C@H](O)CO	inactive	inactive	inactive	inactive	inactive	inactive	inactive	inactive	inactive	inactive
O=S(=O)(O)CCS	inactive	inactive	inactive	inactive	inactive	inactive	inactive	inactive	inactive	inactive
C=C(C)C(=O)OCC(CC)(COC(=O)C(=C)C)COC(=O)C(=C)C	inactive	inactive	inactive	inactive	inactive	inactive	inactive	inactive	inactive	inactive
CC(=O)Nc1ccc(C(=O)O)cc1	inactive	inactive	inactive	inactive	inactive	inactive	inactive	inactive	inactive	inactive
COCC(=O)O	inactive	inactive	inactive	inactive	inactive	inactive	inactive	inactive	inactive	inactive
c1ccc2[nH]cnc2c1	inactive	inactive	inactive	inactive	inactive	inactive	inactive	inactive	inactive	inactive
CCCCC(CC)C(=O)OCCOCCOCCOC(=O)C(CC)CCCC (stereo not given)	inactive	inactive	inactive	inactive	inactive	inactive and 15.4 µM (active)	inactive	inactive	inactive	inactive
CCCCOCCO	inactive	inactive	inactive	inactive	inactive	inactive	inactive	inactive	inactive	inactive
CCCCCCCCCCCCN	inactive	inactive	inactive and 27.3 µM (active)		inactive		inactive	inactive	inactive	inactive
CCCCCCCCC	inactive	inactive	inactive	inactive	inactive	inactive	inactive	inactive	inactive	inactive
CC1(C)CC(N=C=O)CC(C)(CN=C=O)C1 (stereo not given)	inactive	inactive	inactive	inactive	inactive		inactive	inactive	inactive	inactive
C[C@@H](O)[C@H]1C(=O)N2C(C(=O)O)=C(S[C@@H]3CN[C@H](C(=O)N(C)C)C3)[C@H](C)[C@H]12	inactive	inactive	inactive	inactive	inactive		inactive	inactive	inactive	inactive
Cc1ccc(C)c(C)c1	inactive	inactive	inactive	inactive	inactive	inactive	inactive	inactive	inactive	inactive
COC(=O)c1ccccc1O	inactive	inactive	inactive	inactive	inactive	inactive	inactive	inactive	inactive	inactive
O=S(=O)(O)c1cc(S(=O)(=O)O)c2c(N=Nc3ccccc3)c(O)ccc2c1	inactive	inactive	inactive	48.8 µM (active) and 61.1 µM (active)	inactive		inactive	inactive	inactive	inactive
